Over roughly 110,000 compounds, “z-score” has its median near -0.1; the highest 2% begin near 2. This excerpt belongs to a sample that is enriched for the highest values. Active and inactive are the calls of the source.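 How the source made its calls: active means z-score in the third read window above 3 or below -3; inactive means the rest.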

Metabotropic glutamate receptor 8 (Rattus norvegicus), sequence (P70579 whole entry, looked up): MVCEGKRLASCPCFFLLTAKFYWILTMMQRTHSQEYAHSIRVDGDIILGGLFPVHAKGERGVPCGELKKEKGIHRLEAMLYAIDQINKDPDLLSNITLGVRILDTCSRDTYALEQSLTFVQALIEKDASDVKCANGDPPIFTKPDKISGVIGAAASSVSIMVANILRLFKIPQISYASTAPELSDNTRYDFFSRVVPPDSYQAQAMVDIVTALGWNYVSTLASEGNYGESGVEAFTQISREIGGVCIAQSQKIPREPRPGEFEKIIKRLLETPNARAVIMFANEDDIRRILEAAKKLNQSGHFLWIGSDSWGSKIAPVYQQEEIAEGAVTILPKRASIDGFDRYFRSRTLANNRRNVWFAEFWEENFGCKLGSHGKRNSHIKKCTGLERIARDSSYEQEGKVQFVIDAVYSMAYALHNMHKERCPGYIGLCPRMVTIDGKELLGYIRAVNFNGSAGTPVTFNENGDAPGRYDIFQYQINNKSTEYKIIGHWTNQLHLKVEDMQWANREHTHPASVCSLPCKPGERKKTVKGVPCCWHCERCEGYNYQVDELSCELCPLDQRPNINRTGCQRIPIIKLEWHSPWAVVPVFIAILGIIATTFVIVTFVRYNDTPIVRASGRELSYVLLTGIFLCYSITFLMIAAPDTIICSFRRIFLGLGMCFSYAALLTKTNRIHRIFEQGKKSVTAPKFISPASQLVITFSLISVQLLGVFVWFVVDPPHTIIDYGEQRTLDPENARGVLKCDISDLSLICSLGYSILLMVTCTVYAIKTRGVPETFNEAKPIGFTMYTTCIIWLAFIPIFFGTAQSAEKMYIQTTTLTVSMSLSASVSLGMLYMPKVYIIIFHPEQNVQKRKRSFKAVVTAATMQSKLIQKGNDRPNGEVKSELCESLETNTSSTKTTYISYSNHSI

The assay addresses Metabotropic glutamate receptor 8 (Rattus norvegicus) (UniProt P70579). In words: rat mGluR8 modulators via GIRK flux, primary screen, cell-based, thallium flux, HTS (AID 488969). The following applies: HEK293 rat mGluR8, GIRK (G protein-gated inwardly rectifying potassium channel) thallium flux, FluoZin2; at 10 µM; stronger effect = higher value; submaximal glutamate (EC20) added with thallium.
For the compound `S=C(NCCc1ccccc1)Nc1ccc(Br)cc1`, the z-score was 0.268.
`CCC(C(=O)OC)n1cnc2c(nnn2-c2ccc(OC)cc2)c1=O` (stereo not drawn): the z-score is -0.912.
The value for `CC(C)CCn1c(SCC#N)nc2c(sc3ccccc32)c1=O` was 5.93 (active); that for `COc1cc(SC)ccc1C(=O)N(C)Cc1ccccc1` was 0.253; that for `C=CCc1c(C)nc(C)nc1N/N=C/c1ccccc1O` was 2.25.
The value for `CC1(C)CC(=O)c2sc(NC(=O)CN3CCOCC3)nc2C1` was 0.431.
The value for `CN(C)CCCOC(=O)c1ccccc1Cl` was 0.35; that for `Cc1ccc(-n2c(SCC(=O)Nc3cccc(S(=O)(=O)NC4=NCCCCC4)c3)nc3ccccc3c2=O)cc1` was -0.48; that for `CC1CN(c2c3c(nc4ncnn24)CCCC3)CC(C)O1` (stereo not drawn) was -0.374.
Take `CC(=O)O/N=C(/c1nonc1N)N1CCN(c2ccc([N+](=O)[O-])cc2Cl)CC1`: the z-score is -0.222.
`CCN(C(=O)CN1CCN(c2ccccc2)CC1)c1c(N)n(Cc2ccccc2)c(=O)[nH]c1=O`: the z-score turned out to be -0.349.
As for `COC1CCCCC1Nc1cc(C)cc(C)c1` (stereo not drawn), the z-score was -0.0687.
The value for `CCOC(=O)N1CCN(C(=O)CSc2ncnc3ccccc23)CC1` was 3.04 (active); that for `CCCC(=O)Nc1cccc(NC(=S)NC(=O)C(C)Oc2ccc(Cl)cc2Cl)c1` (stereo not drawn) was -0.0105.
The value for `CCn1c(-c2ccc(-c3ccccc3)cc2)c[nH]c1=S` was 3.86 (active); that for `Cc1cccc(-n2c(SCC(=O)Nc3ncc(Cl)cc3Cl)nc3ccccc32)c1` was -0.585; that for `CCCN1C/C(=C/c2ccc3c(c2)OCO3)C(=O)/C(=C/c2ccc3c(c2)OCO3)C1` was -0.565.
Turning to `Cc1ccc(C(=O)N[C@H](C(=O)OCC(=O)NC2CCS(=O)(=O)C2)C(C)C)cc1` (stereo partly drawn), the z-score is -0.0806.
In the case of `COc1ccc(-c2nnn(CC(=O)N(C3CCCCC3)C(C)C(=O)NC3CCCC3)n2)cc1OC` (stereo not drawn), the z-score stood at 1.3.
To `c1ccc(Nc2nc(-c3ccccn3)cs2)cc1` belongs -0.545.
In the case of `CCC(=O)NC(NC(=S)Nc1c(C)n(C)n(-c2ccccc2)c1=O)C(Cl)(Cl)Cl` (stereo not drawn), the z-score worked out at -0.491.
For the compound `OCCNc1nc(N2CCCC2)nc(N2CCCC2)n1`, the z-score is -0.968.
To `CCN(CC)c1ccc(C(=O)NC(=S)N2CCN(Cc3ccc4c(c3)OCO4)CC2)cc1` belongs 10 (active); to `CC(C)c1c(O)nc(SCC(=O)N2CCOCC2)[nH]c1=O`, -0.357; to `CN1CCN(/C=N/c2c(C#N)cnn2-c2ccccc2)CC1`, 0.237.
Consider `CCOC(=O)c1nn(-c2ccc(F)cc2)c2nc(Nc3ccccc3)cc(=O)n12`, for which the z-score came out at -0.123.
The value for `Cc1ccc(N=Nc2c(C)[nH][nH]c2=O)c(C)c1` was 0.772.
The value for `O=C(CN1CCN(Cc2ccc3c(c2)OCO3)CC1)Nc1ccc2c(c1)OCCO2` was 0.156; that for `O=C(NNS(=O)(=O)c1ccccc1)C1CCN(S(=O)(=O)c2ccc(Cl)cc2)CC1` was -0.131.
The value for `Cc1c(Nc2nc3ccccc3nc2NS(=O)(=O)c2ccccc2)c(=O)n(-c2ccccc2)n1C` was -0.716; that for `COC(=O)C1=C(C)NC(=O)NC1c1ccccc1` (stereo not drawn) was -0.341; that for `C=CCNC(=O)C(=O)N/N=C/c1ccco1` was 0.424.
For `COc1ccccc1CNCc1cccs1`, the z-score worked out at 0.411.
To `Cc1onc(-c2ccccc2Cl)c1C(=O)NCc1ccccc1` belongs 0.341.
With `Cc1cccc(C)c1NC(=S)NNc1ncc(C(F)(F)F)cc1Cl`, the z-score was 0.289.
To `CC(=O)/C(=N\Nc1ccccc1Cl)Sc1cccc2cccnc12` belongs 0.299; to `Cc1c(C(=O)OC(C)C)sc(NC(=O)C2CCCO2)c1C(=O)OC(C)C` (stereo not drawn), -0.0386.
On to `CS(=O)(=O)N1CCC(C(=O)Nc2ccc3c(c2)OCCO3)CC1`, for which the z-score was determined as 0.0973.
To `CCOC(=O)N1CCN(Cc2nc(N)nc(Nc3ccccc3C)n2)CC1` belongs -0.106; to `Cn1c(SCC(=O)Nc2ccc(N3CCOCC3)c(Cl)c2)nnc1-c1ccccc1`, -0.0676; to `O=C(Nc1ccc(Br)cc1)C1CCC(=O)N1Cc1ccccc1Cl` (stereo not drawn), 4.3 (active).
With `CCc1ccc(NCc2nc3ccccc3c(=O)[nH]2)cc1`, the z-score is -0.644.
To `Cc1ccc(OCC(=O)Nc2ccccc2N2CCOCC2)c(C)c1` belongs 0.00977; to `CC/C(=N\NC(=S)Nc1ccc(OC)cc1)c1ccc(OC(F)F)cc1`, 7.5 (active); to `CCOC(=O)c1cnn2c1[nH]c(=O)c1ccccc12`, 1.54.
The value for `COc1ccc(OC)c(N(CC(=O)Nc2ccc3c(c2)OCO3)S(=O)(=O)c2ccccc2)c1` was -0.348; that for `CCNc1nc(NC#N)nc(SCC(=O)OCC)n1` was -0.413.
The value for `c1ccc(CCNc2ncnc3c2cnn3-c2ccccc2)cc1` was -1.25; that for `O=C(Oc1ccc(N2C(=O)CCC2=O)cc1)c1ccco1` was -0.374; that for `CCCCC1(O)CC(C(F)(F)F)=NN1C(=O)COc1ccccc1` (stereo not drawn) was 0.45.
Turning to `CC(C)c1ccc(OCC(=O)N(Cc2ccccc2)c2ccccn2)cc1`, the z-score is -0.499.
The compound `COc1ccccc1NC(=O)c1cccnc1` returned a z-score of 0.226.
The value for `Cc1onc(-c2ccccc2)c1C(=O)Nc1ccc(N2CCOCC2)cc1` was -0.074.
`CC(=O)N1CCN(CC(=O)Nc2ccc(Cl)c(S(=O)(=O)N(C)C)c2)CC1`: the z-score turned out to be -0.0302.
To `CC(=O)Nc1ccc(C(=O)N2CCCC2)cc1` belongs -0.0468; to `CCc1cc(-c2n[nH]c(=S)n2Cc2ccccc2)cs1`, 0.464.
The value for `O=c1c2cc(Cl)ccc2[nH]c(=S)n1Cc1ccccn1` was 1.21.
As for `COc1ccc(C2CC(c3ccccc3)Nc3nc(N)nn32)cc1` (stereo not drawn), the z-score was -0.316.
`CCC(Sc1n[nH]c(=O)[nH]c1=O)C(=O)OCc1ccccc1` (stereo not drawn) gave a z-score of 0.193.
To `CCc1nnc(NS(=O)(=O)c2ccc(N=Cc3c(C)[nH]n(-c4ccc(Cl)cc4)c3=O)cc2)s1` belongs -0.276; to `CCN1CCCC1CNC(=O)c1c(O)c2c([nH]c1=O)CCCC2` (stereo not drawn), -0.0826.
With `CC1CCCCN1CCNC(=O)c1ccc2c(=O)n(CCc3ccccc3)c(=O)[nH]c2c1` (stereo not drawn), the z-score was 0.188.
`COc1cc(NC(=O)c2ccc(COCC(F)(F)F)o2)cc(OC)c1OC` yielded a z-score of 2.1.
For the compound `CSc1ccccc1NC(=O)CN(c1ccccc1Br)S(C)(=O)=O`, the z-score was determined as 2.04.
With `Cc1ccc(C(=O)Nc2nc(-c3ccccc3)c(-c3ccccc3)o2)cc1`, the z-score is 3.53 (active).
`CC1CCN(CCCCOc2ccc(C(=O)c3ccccc3)cc2)CC1`: the z-score was found to be 2.47.
To `Cn1cccc1C1Nc2ccccc2NC2=C1C(=O)CC(C)(C)C2` (stereo not drawn) belongs -0.491.
`O=C1c2ccccc2C(=O)N1CC1=CCS(=O)(=O)C1` yielded a z-score of 0.399.
With `O=C(Cn1nnc(-c2ccccc2)n1)N=Nc1c(O)[nH]c2ccccc12`, the z-score was found to be -0.0918.
The value for `CCCNCC1C(Oc2ccc(Cl)cc2)C(=O)N1c1ccccc1C` (stereo not drawn) was 1.55; that for `Cc1cc(N=Cc2cc(Br)ccc2O)no1` was -1.2; that for `CCCCCCn1cnc2c(c1=O)c1nc3ccccc3nc1n2Cc1cccs1` was -1.43.
The value for `Cc1ccc(C(=O)N/N=C2\SCC(=O)N2c2cc(C)ccc2C)cc1` was -0.396; that for `Cc1nc(=O)c(-c2ccccc2)c(C)n1-c1ccc(O)cc1` was -1.56.
`COc1ccc(NC(=S)N2CCC(N(C)CCN3CCOCC3)CC2)cc1Cl`: the z-score is -0.269.
`Clc1cccc(/C=N/Nc2nc(Cl)nc3ccccc23)c1` returned a z-score of -0.0962.
Compound `O=C(NC1CCCCC1)C(c1ccc(F)cc1)N(Cc1ccc2c(c1)OCO2)C(=O)c1cnsn1` (stereo not drawn) registered a z-score of 0.366.
To `CSc1ccccc1NC(=O)COc1ccccc1Cl` belongs -1.54.
As to `Clc1ncnc2scc(C3COc4ccccc4O3)c12` (stereo not drawn), the z-score was -0.228.
The value for `O=C(Nc1ccc(N2CCCCC2)c(Cl)c1)c1ccc2c(c1)OCCO2` was -0.282; that for `Cc1ccc(NC2=C(CC(=O)O)C(c3ccccc3)N(c3ccc(C)cc3)C2=O)cc1` (stereo not drawn) was -0.426.
For the compound `O=C1CC(c2ccco2)Sc2nc3ccccc3n21` (stereo not drawn), the z-score was 3.22 (active).
Turning to `CCc1nc(C)cn1S(=O)(=O)c1cc(Cl)c(OC)cc1Cl`, the z-score amounted to 2.99.
Regarding `Cc1nn(-c2ccc(F)cc2)c(Cl)c1/C=N/NC(=O)c1cccc(S(=O)(=O)N2CCCC2)c1`, the z-score was -0.115.
On to `CCc1ccc(-c2nn(-c3ccccc3)cc2C2SCC(=O)N2Cc2ccco2)cc1` (stereo not drawn), for which the z-score was -0.102.
Consider `COc1ccc(NC(=S)NNC(=O)c2ccccc2OC(F)F)cc1`, for which the z-score is 0.204.
In the case of `COCC(C)n1c(SCC(=O)NNC(=O)c2ccccc2)nc2ccccc2c1=O` (stereo not drawn), the z-score was -0.346.
The value for `Cc1c(Br)c([N+](=O)[O-])nn1C(C)C(=O)NCc1cccs1` (stereo not drawn) was -0.152; that for `O=c1cc(NS(=O)(=O)c2ccccc2)nc(SCc2ccc(Cl)cc2)[nH]1` was 0.485.
Turning to `CCN1CCN(c2ncnc3c2cnn3-c2ccccc2)CC1`, the z-score was 0.0325.
The compound `Cc1cc(=O)oc2cc(OCC(=O)OCc3nnc(-c4ccccc4)o3)ccc12` had a z-score of -0.34.
The value for `O=c1cc(-c2ccccc2)[nH][nH]1` was 0.252.
For `O=C(CN1C(=O)c2cccc3cccc(c23)C1=O)N1CCN(c2ccccn2)CC1`, the z-score is 8.64 (active).
The value for `COc1ccc(S(=O)(=O)N2CCC(C(=O)NCc3ccccn3)CC2)cc1Cl` was -0.477; that for `Cc1cccc(NC(=S)NNC(=O)c2csc(C(C)C)c2)c1` was 8.28 (active).
To `CCOc1ccc(C2NC(=O)c3n[nH]c(C)c32)cc1` (stereo not drawn) belongs 0.931; to `COc1cc(C2C(Oc3ccccc3C)C(=O)N2Cc2ccc(F)cc2)cc(OC)c1OC` (stereo not drawn), -0.106.
For `CC(C)(C)c1n[nH]c(=S)n(/N=C/c2cccs2)c1=O`, the z-score is 0.25.
To `Cc1cccc(C(=O)CC(=O)c2cc(Cl)ccc2O)c1` belongs 4.14 (active).
For `CCn1c(NC(=O)c2ccc(F)cc2)c2ccccc2nc1=O`, the z-score was 0.0383.
As to `CCCCOc1ccc(-c2nc(/C=N/c3nccs3)c(O)o2)cc1`, the z-score is 2.84.
Turning to `CC1(C)CC(=O)C2=C(C1)NC(=O)CC2c1ccc(F)cc1` (stereo not drawn), the z-score was -0.481.
To `CCCCn1c(N)c(C(=S)NC(=O)CC(C)(C)C)c(=O)n(C)c1=O` belongs 9.54 (active).
To `CCCCCCc1cc2cc(C(=O)NCc3ccccc3)c(=N)oc2cc1O` belongs 0.891.
The value for `Cc1ccccc1N1CCN(C(=O)CCN2C(=O)c3ccccc3C2=O)CC1` was -0.36.
Regarding `Cn1c2c(c(O)c(-c3ccccc3)c1=O)C(=O)CC(C)(C)C2`, the z-score is -0.119.
The value for `O=C(Cc1c(F)cccc1Cl)NCC1CCCO1` (stereo not drawn) was 0.148.
To `O=C(NC(=S)N1CCCc2ccccc21)c1ccc(Br)cc1` belongs 9.56 (active); to `Cc1cc2ncn(C(=O)c3c(-c4c(Cl)cccc4Cl)noc3C)c2cc1C`, 0.106.
The value for `COc1cccc(-c2nc(=S)c3c(n2Cc2ccco2)CCCC3)c1` was 0.708.
Take `Cc1ccc(Nc2c([N+](=O)[O-])cc(C(=O)N3CC(=O)Nc4ccccc43)cc2[N+](=O)[O-])c(C)c1`: the z-score is -0.162.
Turning to `N#Cc1nc(COc2cccc(Cl)c2)oc1N1CCCC1`, the z-score is -0.382.
For the compound `Cc1ccc(Cn2c(SCC(=O)NCC3CCCO3)nc3c(sc4ccccc43)c2=O)cc1` (stereo not drawn), the z-score amounted to 2.06.

For the origin of these results see PubChem BioAssay AID488969 (Vanderbilt High Throughput Screening Facility, 2010).
